Reference: the supplement of paper PMC6555819

Experiments:
Assay in all cases: PBM binding z-score (relative to random genomic background probes); higher = stronger binding; sequences stand for … in GC…GCGATTGACAGCGTAGAATGAAGG
[1] = system: RARb homodimer (NR concentration 270 nM)
In short: (§1)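 Each nuclear receptor dimer, without ligand, was incubated for 1 h on custom Agilent 4×180K protein-binding microarrays. Binding was detected with antibodies against each partner (one per run), and scanned fluorescence was regression-normalized. The binding z-scores are referenced to random human genomic background probes.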

[2] = system: RARg:RXRa (NR concentration 270 nM, RXRa partner concentration 90 nM)
In short: as §1

[3] = system: RARg homodimer (NR concentration 270 nM)
In short: as §1

[4] = system: RXRa DBDmut IVT, anti-RXR (DBD mutation: RXRa K156A/R161A, NR concentration 90 nM)
In short: as §1

[5] = system: RXRa homodimer (NR concentration 180 nM)
In short: as §1

[6] = system: THRa:RXRa (NR concentration 90 nM, RXRa partner concentration 90 nM)
In short: as §1

[7] = system: THRa homodimer (NR concentration 90 nM)
In short: as §1

[8] = system: VDR homodimer (NR concentration 270 nM)
In short: as §1

Sequence	PBM binding z-score [1]	PBM binding z-score [2]	PBM binding z-score [3]	PBM binding z-score [4]	PBM binding z-score [5]	PBM binding z-score [6]	PBM binding z-score [7]	PBM binding z-score [8]
CCTAGCCGGCCAGGGTCACTCAAGCATTTCGCTT	2.68	3.09	2.37	0.0811	3.47	2.91	1.08	1.38
AATACAGGGTAATCGTAGGCCAGAGTACGCACAG	0.578	0.923	0.637	-0.324	0.61	1.34	-0.13	0.508
CCTACTGGGCCATCAGGTCATTGAGATCAACGTT	2.68	2.15	2.06	0.124	1.43	3.28	2.88	1.89
CCGAGTAGGTTATGGGGCATTCAAGCAACGGTGA	0.855	0.557	0.579	0.355	0.617	0.205	0.0762	0.0962
CCAGATAGGTGAAAGGTAACTCAGTCTGGTACGC	1.04	1.53	0.944	0.181	2.46	0.97	0.0815	0.348
TCATATAGGTAAACAGGTGAAAGTCCGTAAGTTA	0.747	0.484	0.254	1.68	1.04	0.795	0.578	0.358
TCGAGTAGGTTAGTCGGGGCATTAAGCCAACATA	0.232	0.0892	-0.106	0.352	-0.0422	1.02	-0.508	0.177
ACTAGCAGGCCAAGGGTCATTCAAGATTAGTCCG	3.62	4.15	3.24	0.96	4.5	3.12	0.107	2.6
CCTTACGGGTCAATCCAGGTTATAGCATCGGAGT	3	4.49	4.17	1.75	4.31	4.93	0.547	1.32
CGTCCAAGGTCAGAGAGGTCAGTGAGTGCCGAGT	5.29	6.35	7.09	3.37	5.51	4.37	3.07	6.07
CATTCAGGGTCAGCTAGGCCAGAGTAGGGACGGC	3.59	4.64	5.03	2	5.08	3.44	1.31	1.42
GCGAGTTGGTCAGTAAAAGGTCACACACCGGTCG	5.05	5.52	4.95	1.34	5.54	3.47	1.74	2.27
CCTAGCAGGCCAGGGTCACTCATGCATTTCGCTT	2.68	2.82	1.97	0.745	2.96	2.79	1.04	1.31
ATCTCTAGGTAAAGATGGTTCAGTGAATGCAAAT	-0.0603	0.324	0.292	-0.0269	0.0778	0.592	0.0966	0.095
TAGCCTAGGTCATTCAGGGGCCAGTAAAGAAAGC	3.38	6.24	4.69	1.5	3.27	3.63	0.491	1.24
CCGGCTAGGTCAATGGTCAGCTAAAGCAGCTCGC	3.19	3.59	4.45	1.33	2.4	2.16	0.768	0.413
CGGCAAAGTTCAACTAAGGTAACGTAAAGCACGC	4	5.78	6.69	4.36	5.14	5.16	1.33	3.51
CCTTACGGGTCAAGGTTATTGCACGGGTGGTACG	3.5	4.83	4.5	0.197	5.06	3.04	0.977	1.95
ACTATTAGTTGACTTAGGGCAACAGATACGACGC	0.775	0.939	1.03	0.406	0.426	1.48	0.0505	0.162

Sequence	PBM binding z-score [1]	PBM binding z-score [2]	PBM binding z-score [3]	PBM binding z-score [4]	PBM binding z-score [5]	PBM binding z-score [6]	PBM binding z-score [7]	PBM binding z-score [8]
TCTTGTAGATCGAGCAGGTTAAGAAAGCCTGAGT	-0.141	-0.28	-0.423	0.213	0.0253	0.0849	-0.506	-0.257
CGAACGAGGGCGTGAGTTGATAGCAAATGCCGAT	-0.277	0.0501	-0.0612	1.36	0.221	0.142	-0.691	0.785
CCGACTGGGGCTTAAGGTTACCATAAGCCAGCCC	0.796	0.272	0.0964	-0.55	0.688	2.53	1.94	-0.232
AGAATGAGTTTATACGTAGATCAGGGAAGAAAGT	-0.157	0.14	0.357	3.89	-0.175	-0.0164	-0.368	3.35
CTATCAAGGTGAACAAGGTCGTTGATTACTATTC	1.7	1.76	1.54	1.5	1.7	3.12	1.85	2.72
ACTATTAGTTGAGGCGAGGGCAACCGATAGGTTG	1.3	0.575	0.748	0.263	0.386	2.43	0.721	0.813
TCTAGTTAGTCACGGAGGTCACACACGACGGGTA	3.95	3.7	3.44	1.24	4.28	3.56	2.59	1.97
GGAACGAGGGCATTCGAGTGGATAGCATGGCGAT	0.402	0.904	1.23	2.83	0.651	1.69	-0.704	1.87
TAGCCTAGGTCATTGGGCCAGTCTAGTACGCATC	2.48	3.76	3.79	1.52	2.52	2.67	0.501	0.896
GCTAGCAGGCCATTTGGGTCACTCAGTGACGGGC	1.63	0.822	1.04	0.0208	0.754	1.9	0.383	0.166
GGAACTAGGGCATTCGAGTTGATAGCATGGCGAT	0.555	0.292	0.971	0.774	0.131	2.13	-0.433	0.769
GGAACGAGCGCAAGTTGATAGCAGAGTTTGATGG	-0.846	-0.499	-0.47	0.0943	-0.499	-1.01	-0.971	-0.311
CGAACGAGGGCATGAGTTGATACCAAATGCCGAT	1.11	1.48	1.6	2.37	0.992	1.37	-0.127	1.57
CATACAGGGTCAGCTAGGCCAGGGTAGGGACGGC	3.59	4.48	5.13	0.607	4.42	3.28	1.26	1.47
CAAACTAGGTCAAGTTCAAAGTCGGTTTGTGCCA	4.52	5.17	5.92	3.84	4.23	3.52	2.16	6.29
CATTACGGGTCAAGGTTATAGCACGGGTGGTACG	3.78	5.08	5.37	1.61	6.03	3.51	1.29	2.04
TTTAGTTGGTCACGGAGGTCACACACGACGGGTA	4.52	5.05	5.2	0.387	4.87	3.75	3.15	3.7
CGTCCAAGGTCAGAGAGGTCAGGGAATGCCGAGT	5.34	6.59	7.38	3.45	6.19	4.47	3.11	4.88
TCATCTAGGTAAAGGTGAAAGTCGAACGATATGA	1.65	1.58	1.28	0.923	2.08	1.75	0.0366	0.215

Sequence	PBM binding z-score [1]	PBM binding z-score [2]	PBM binding z-score [3]	PBM binding z-score [4]	PBM binding z-score [5]	PBM binding z-score [6]	PBM binding z-score [7]	PBM binding z-score [8]
AGAATGAGGTTACCATAGATCAGGGAAACGCTTG	0.58	1.89	1.72	1.13	2.38	2.59	0.611	0.117
GGAACGAGGGCAAAGCTGATAGCATCTGTCGACG	0.567	1.03	1.5	2.13	0.836	0.546	-0.597	0.452
CGTCACAGTTCAACTAAGGTAACGTAAAGCACGC	2.56	3.25	3.37	3.38	2.76	5.11	2.19	2.16
ATCGAAAGGTCGAAGTGAGTATAGAGAAAGGGAA	1.86	3.79	3.6	1.4	3.83	1.81	-0.426	0.425
ACGGACAGGTGAGTGAAGGTAACTCAGCTGGACG	0.226	0.31	0.674	-0.495	0.344	1.69	-0.483	-0.502
TCTAGTTGGTCAAAGGTCACATACTCGAAATGCG	5.18	6.93	6.01	1.65	7.86	3.89	1.76	2.75
GGAACGAGGGCAGTCGAGTTGATAGCATGGCGAT	0.327	0.643	1.18	1.1	0.35	1.52	-0.895	1.02
CCTACTGGGCCAAGGGCATTGATCAGTCAAAGCA	0.581	0.0127	0.289	-1.17	-0.4	0.178	-0.634	-0.245
TCATTTAGGTAAAGGTGAAAGTCGAACGATATGA	1.52	1.74	1.44	0.874	2.07	2.01	0.0517	0.0443
GTACCAAGGTGAATTGGTCGTTGATGAGTAGGCG	0.471	0.331	0.444	-0.385	0.215	1.17	0.25	-0.534
GGAACGAGGGCAAAGTTGATAGCCTCTGTCGACG	1.42	2.14	1.91	2.49	1.84	1.35	-0.295	1.54
CCTATCAGTTGACCATAAGGGCAACCGAAGCTCG	1.93	1.48	1.03	0.139	0.916	1.98	1.26	0.554
CCGACTGGGGCATAAGGTTACTATAAGCCAGCCC	1.38	1.37	0.813	-0.277	1.04	1.59	0.819	0.0174
ATATGTAGGCTACATCCGGGTCATTCAGGCTATG	2.14	1.7	1.22	0.518	1.95	2.91	2.14	2.15
CCTACCGGGCCAAAGGTCATTGATTCCAATGCTC	4.57	5.86	4.58	0.593	6.64	3.68	1.12	2.38
TCTAGTTGGTCACGGAGGTGACACACGACGGGTA	1.71	1.6	1.86	0.0966	1.37	1.47	0.665	0.176
TATGCTAGGTCAACGATGGTCAGCTAATCTGCTA	3.36	4.02	4.8	0.79	2.62	3.24	0.639	-0.267
CGTCCAAGGTCAAGGTCGGTGAAAGAGACTCGAA	4.27	6.3	6.78	3.67	5.99	4.11	2.88	2.44
